PubChem BioAssay (NCATS)
Results filed as inconclusive are left out. Activity calls are given as the source filed them. Calls come from the whole dose curve; as a rule, active = well fitted cell-killing curve with a large enough effect; inconclusive = small, poorly fitted or top-dose-only effect, or effect the other way; inactive = no such curve, though single readings can be large or run the other way.

Test: Viability qHTS for spleen associated tyrosine kinase inhibitor (SYKi) drug resistant MV4-11 cells (AID 1963824); note: nearly all actives have a fitted effect of over 35% in size
Conditions: SYKi-resistant MV4-11 viability, CellTiter-Glo, 72 h; series mostly up to 45 µM
Method in brief: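 CellTiter-Glo luminescence, read 10 min after reagent addition, reports viability after a 72 hr compound exposure. Cells are an MV4-11 line made resistant to SYK inhibition, seeded at 500 per well onto compound-containing plates.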
Potency is the fitted concentration of half-maximal effect.

| SMILES | Potency | viability, % of control |
| --- | --- | --- |
| O=C(CCO[C@@H]1O[C@H](CO)[C@@H](O)[C@H](O)[C@H]1O)c1ccc(O)cc1 | inactive |  |
| CC(C)n1cnc2c(Nc3cccc(Cl)c3)nc(NCCO)nc21 | 1.84 µM (active) |  |
| COc1c(C)c2c(c(O)c1C/C=C(\C)CC/C=C(\C)CCC(=O)O)C(=O)OC2 | inactive |  |
| CSCC1OC(n2cnc3c(N)ncnc32)C(O)C1O (stereo not drawn) | inactive |  |
| O=C(O)c1ccc(S(=O)(=O)N(Cc2ccc(OC(F)(F)F)cc2)c2ncc(C(F)(F)F)cc2Cl)cc1 | 23.1 µM (active) |  |
| COc1ccccc1-c1c[nH]c2ncc(-c3cncc(C(=O)N(C)C)c3)cc12 | 1.84 µM (active) |  |
| C[C@@H]1O[C@@H](O[C@H]2[C@H](OC(=O)[C@]34CCC(C)(C)C[C@H]3C3=CCC5[C@@]6(C)C[C@@H](O)[C@@H](O[C@@H]7O[C@H](CO)[C@@H](O)[C@H](O)[C@H]7O)[C@@](C)(CO)C6[C@H](O)C[C@@]5(C)[C@]3(C)CC4)OC[C@H](O)[C@@H]2O)[C@H](O)[C@H](O[C@@H]2OC[C@](O)(CO)[C@H]2O)[C@H]1O[C@@H]1OC[C@@H](O)[C@H](O[C@H]2O[C@H](C)[C@@H](O)[C@H](O)[C@@H]2O)[C@H]1O (stereo partly drawn) |  | 86.5% [at 9.25 µM] (inactive) |
| C[C@H](C(=O)NC1CCCC1)N(C(=O)Cn1nnc(-c2ccc3c(c2)OCO3)n1)C1CCCCC1 | 2.91 µM (active) |  |
| C[C@@]12CC[C@@H]3[C@@](CC[C@H]4[C@@]3(C)CCC[C@@]4(C)C(=O)O)(CC1=O)C2 | inactive |  |
| O=C(Nc1ccn(Cc2ccc(O)cc2C(F)(F)F)n1)c1c(F)cccc1F | 13 µM (active) |  |
| CCOC(=O)CCN(C(=O)c1ccc2c(c1)nc(CNc1ccc(C(=N)N)cc1)n2C)c1ccccn1 | inactive |  |
| COC(=O)[C@]1(Cc2ccc(O)c(CC=C(C)C)c2)OC(=O)C(O)=C1c1ccc(O)cc1 | 8.93 µM (active) |  |
| COc1cc2c(cc1O)C1(OC)Cc3ccc4c(c3C1N(C)CC2)OCO4 (stereo not drawn) | 5.08 µM (active) |  |
| Cc1cc(OCCCS(C)(=O)=O)cc(C)c1-c1cccc(COc2ccc(C3=CC(=O)NS3=O)cc2)c1 (stereo not drawn) | 5.17 µM (active) |  |
| N#Cc1ccc(Cn2cncc2CN2CCN(c3cccc(Cl)c3)C(=O)C2)cc1 | 2.95 µM (active) |  |
| COc1c2c(c(C)c3c1C(=O)OC3)OC1(C)CC(O)C34OC(OC)(OC3(C)C)C(O)CC4(C)C1C2 (stereo not drawn) | inactive |  |
| C=C1CCC2C(C)(C(=O)O)CCCC2(C)C1CC/C(C)=C\CO (stereo not drawn) | inactive |  |

| SMILES | Potency | viability, % of control |
| --- | --- | --- |
| CC1(CO)CC(O)[C@]2(C(=O)O)CCC34CC3(C=CC3[C@]5(C)C(CC[C@]34C)C(C)(CO)[C@@H](O)[C@H](O)[C@@H]5O)C2C1 (stereo partly drawn) | 11.2 µM (active) |  |
| Cc1ccc(NS(=O)(=O)c2cc3c(cc2F)NC(=O)CC3)cc1Cl | 16.4 µM (active) |  |
| COc1cc(-c2ccc(O)cc2)c(OC)c(O)c1C1=CC(=O)OC1CC(=O)O (stereo not drawn) | inactive |  |
| O=C(Nc1ccc(Cl)cc1)c1ccccc1NCc1ccncc1 | 11.6 µM (active) |  |
| CC(=O)OCC(=O)[C@@]12O[C@@H]1C[C@H]1[C@@H]3CC=C4C[C@@H](O)CC[C@]4(C)[C@H]3CC[C@@]12C | 18.4 µM (active) |  |
| COc1ccc(N2CCOCC2)c2sc(NC(=O)N3CCC(C)(O)CC3)nc12 | inactive |  |
| CCC[C@@H]1O[C@@H]2C[C@H]3[C@@H]4CCC5=CC(=O)C=C[C@]5(C)[C@H]4[C@@H](O)C[C@]3(C)[C@]2(C(=O)CO)O1 | 8.2 µM (active) |  |
| COc1ccc(C[C@H]2COC(=O)[C@@H]2Cc2ccc(O[C@@H]3O[C@H](CO)[C@@H](O)[C@H](O)[C@H]3O)c(OC)c2)cc1OC | 1.42 µM (active) |  |
| O=C1NC(=O)c2cc(Nc3ccccc3)c(Nc3ccccc3)cc21 | 9.2 µM (active) |  |
| C[C@@]1(O)[C@H](O)[C@@H](CO)O[C@H]1n1ccc(N)nc1=O | 13 µM (active) |  |
| Cc1nc2cc(C(=O)NCc3ccccn3)nn2c(C)c1Cc1cccc(Cl)c1 | 20.6 µM (active) |  |
| COc1cc2ncnc(Nc3ccc(NC(=O)c4ccccc4)cc3)c2cc1OC | 4.61 µM (active) |  |
| O=c1ccn(C2OC(CO)C(O)C2O)c(=O)[nH]1 (stereo not drawn) | 2.06 µM (active) |  |
| CC(C)c1cc(-c2ccc(F)c3ccccc23)nc(N)n1 | 5.17 µM (active) |  |
| Cc1cc(Nc2nn(-c3ccccc3)c(=O)c3ccccc23)n[nH]1 | 0.461 µM (active) |  |
| COc1cc2c(cc1OC)[C@@H]1[C@H](O)[C@@H](OC)C=C3CCN(C2)[C@H]31 | 1.8 µM (active) |  |
